Inconclusive results are not listed. Unmarked numbers belong to inactive results. Activity calls are given as the source filed them. Calls come from the whole dose curve; as a rule, active = well fitted inhibition curve with a large enough effect; inconclusive = small, poorly fitted or top-dose-only effect; inactive = no such curve, though single readings can be large or run the other way.
The molecules below were run against Nicotinamide N-methyltransferase (Homo sapiens) (UniProt P40261) (assay: qHTS Assay for Inhibitors of N-terminal methyltransferase 1 (NTMT1): NNMT MTaseGlo counterscreen assay). Details: NNMT enzyme, MTase-Glo luminescence counterscreen; series mostly up to 57.1 µM; activity change, negative = inhibition: at the top concentration.
Nicotinamide N-methyltransferase (Homo sapiens), sequence (P40261 whole entry, looked up): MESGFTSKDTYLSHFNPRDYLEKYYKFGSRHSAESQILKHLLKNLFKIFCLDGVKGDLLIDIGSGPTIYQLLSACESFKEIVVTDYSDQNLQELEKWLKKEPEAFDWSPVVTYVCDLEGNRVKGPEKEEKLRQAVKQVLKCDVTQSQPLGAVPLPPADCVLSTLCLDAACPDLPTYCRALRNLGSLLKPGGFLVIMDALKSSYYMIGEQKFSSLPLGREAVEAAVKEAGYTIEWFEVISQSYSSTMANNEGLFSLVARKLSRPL
Text: Assay Submitter (PI): Rong Huang Ph.D, Purdue University, West Lafayette, IN 47907
The N-terminal methytransferase 1 is the first methyltransferase that methylates protein alpha-N-amines and plays an important role in regulating cell mitosis, chromatin interactions and DNA repair. It is observed to be over-expressed in various cancer patient tissues like malignant melanoma and colorectal cancer tissues. Knockdown of NTMT1 in cancer cells causes cell mitotic defects and enhances sensitivity to DNA damaging chemotherapeutics. […] These critical cellular processes in which NTMT1 is implicated, coupled with emerging links to cellular dysfunction, strengthen the inference that NTMT1 is a compelling novel anticancer target. Progress have been made in understanding the molecular properties of NTMT1 and the biological consequences of protein alpha-N-terminal methylation, but there are no specific small molecule probes available for NTMT1 to fully characterize its MTase activity. To address this unmet need, a panel of assay is created and established to enable quantitative high-throughput screening (qHTS) for novel, potent, and selective small molecule NTMT1 inhibitors. Two orthogonal qHTS that use different reagents (ThioGlo vs. MTaseGlo) are developed for primary robotic screening against the NCATS chemical library of more than 400,000 small molecules. Identified inhibitors are reacquired, validated, and further characterized.
MTaseGlo Assay is a luminescence screen that measure the activity of methyltransferases based on the reaction product S-adenosyl homocysteine (SAH). The substrate SAM is converted to SAH upon enzyme activation. MTase-Glo reagent and detection solution convert SAH to ATP and measure the light from the luciferase reaction. Nicotinamide N-methyltransferase (NNMT) is a cystolic enzyme that catalyzes the transfer of a methyl group from the co-factor SAM onto the substrate, nicotinamide (NA) to form 1-methyl-nicotinamide (MNA) and SAH. NNMT MTaseGlo assay is used as a counterscreen to evaluate selectivity of identified inhibitors.
Early Translation Branch (ETB)
National Center for Advancing Translational Sciences (NCATS)
National Institute of Health (NIH)
NNMT enzyme, SAM, NA, and control is provided by the Huang laboratory.
In brief, 3 µL of enzyme mixture (final concentrations of 125 nM and 100 µM for NNMT and SAM, respectively) into all wells of a 1,536-well solid-bottom white plate (Greiner Bio One, Monroe, NC). 23 nL of DMSO or compound (final concentration range 234 nM to 143 microM) was transferred via Wako Pin-tool (Wako Automation, Richmond, VA) and incubated (RT) for ~15 minutes. Next, 1 µL of substrate (final concentration 1 µM NA) or buffer was dispensed, and the reaction proceeded for 30 minutes (RT, protected from light) followed by a 1 microL addition of [5X] MTase-Glo Reagent(R). Samples were incubated (RT, protected from light) for 30 minutes to allow for SAH to be converted to ADP, followed by a 5 microL addition of [1X] MTase-Glo Detection Solution(R) to allow for ADP to be converted to ATP, which was then detected with a luciferase reaction. Samples were centrifuged for 15 seconds at 1,000 RPM's, followed by a RT incubation for 30 minutes. Plates were then read using Luminescence optics on a ViewLux detector. Data were normalized to no-enzyme (0% activity) and no-inhibitor (DMSO; 100%) controls, and the resulting percent inhibition data were fitted to a 4-parameter Hill equation using Graphpad Prism.
`COc1cc2nc(N3CCCN(C)CC3)nc(N3CCN(C)CC3)c2cc1OC` was tested, and the “activity change, negative = inhibition” value was -10.6%.
In the case of `Nc1ncnc2c1ncn2[C@@H]1O[C@H](C(=O)N2CCN(CC(=O)Nc3cccc4c3CNC4=O)CC2)[C@@H](O)[C@H]1O`, the “activity change, negative = inhibition” value is reported as -19.9%.
`Cc1[nH]c(=O)c(C#N)cc1-c1ccc2nccn2c1` was tested, and the “activity change, negative = inhibition” value was -11.5%.
In the case of `OCC1OC(n2cnc3c(=S)nc[nH]c32)C(O)C1O` (stereo not given), the “activity change, negative = inhibition” value is reported as -8.37%.
In the case of `O=Nc1ccc2oc(=O)ccc2c1`, the “activity change, negative = inhibition” value is reported as -8.49%.
With `C[N+]1(C)CCC(OC(=O)C(c2ccccc2)c2ccccc2)CC1` the “activity change, negative = inhibition” value was -7.96%.
With `COc1cc(/C=C(\C#N)C(=O)c2ccc(O)c(O)c2)cc(I)c1O` the “activity change, negative = inhibition” value was -14.5%.
For `CN1CCN(CCCN2c3ccccc3Sc3ccc(Cl)cc32)CC1`, the “activity change, negative = inhibition” value was -16.6%.
In the case of `O=c1ccc2ccc(O)c(O)c2o1`, the “activity change, negative = inhibition” value is reported as -8.78%.
For `CC(Cc1ccc(O)c(O)c1)C(C)Cc1ccc(O)c(O)c1` (stereo not given), the Potency was 39.8 µM (active).
For `CC(CN1c2ccccc2Sc2ccccc21)N(C)C` (stereo not given), the “activity change, negative = inhibition” value was 98.6%.
For `CC(C)NC[C@H](O)c1ccc(O)c(O)c1`, the Potency was “inactive”.
With `Nc1ccc(CCNc2ncnc3c2ncn3C2OC(CO)C(O)C2O)cc1` (stereo not given) the “activity change, negative = inhibition” value was -8.43%.
`C=Cc1c(C)c2cc3[nH]c(cc4nc(cc5nc(cc1[nH]2)C(C)=C5CCC(=O)O)C(CCC(=O)O)=C4C)c(C)c3C=C` was tested, and the “activity change, negative = inhibition” value was -14.1%.
For `O=c1c(-c2ccc(O)cc2)coc2cc(O)cc(O)c12`, the “activity change, negative = inhibition” value was -8.39%.
With `Oc1cc2c(cc1O)C(c1ccccc1)CNCC2` (stereo not given) the “activity change, negative = inhibition” value was -11.2%.
In the case of `Nc1nc2ccc(Cl)cc2c2nc(-c3ccco3)nn12`, the “activity change, negative = inhibition” value is reported as -8.24%.
For `Cc1cccc(C)c1OCC(N)C(C)C` (stereo not given), the “activity change, negative = inhibition” value was -3.53%.
In the case of `COc1cc(/C=C(\C#N)C(=O)Nc2nnc(C(F)(F)F)s2)ccc1OCc1ccc(C(F)(F)F)cc1C(F)(F)F`, the “activity change, negative = inhibition” value is reported as -13.8%.
In the case of `COc1ccccc1CNCCCCCCNCCCCCCCCNCCCCCCNCc1ccccc1OC`, the “activity change, negative = inhibition” value is reported as -15.9%.
For `Brc1c(NC2=NCCN2)ccc2nccnc12`, the “activity change, negative = inhibition” value was -12.4%.
With `NC[C@@H]1O[C@H](c2ccccc2)Cc2c1ccc(O)c2O` the “activity change, negative = inhibition” value was -10.6%.
For `S=C(S)N1CCCC1`, the Potency was 25.1 µM (active).
In the case of `CN(C)CCCC1(c2ccc(F)cc2)OCc2cc(C#N)ccc21` (stereo not given), the “activity change, negative = inhibition” value is reported as -12.4%.
For `Cc1cccc(C2CN(C)CCc3c2cc(O)c(O)c3Cl)c1` (stereo not given), the “activity change, negative = inhibition” value was -16.8%.
For `Cc1cc2c(cc1Cl)N(C(=O)Nc1ccc(Oc3cccnc3C)nc1)CC2`, the “activity change, negative = inhibition” value was -5.64%.
For `COc1cc2c(NC3CCN(C)CC3)cc(N3CCCCN(C)CC3)cc2cc1OCCOCCN(C)C`, the “activity change, negative = inhibition” value was -7.49%.
With `O=c1[nH]c(=S)[nH]c(-c2ccccc2)c1Cc1c(O)ccc2ccccc12` the “activity change, negative = inhibition” value was 95.8%.
For `Nc1nc(Nc2ccccc2)nc2c1ncn2[C@@H]1O[C@H](CO)[C@@H](O)[C@H]1O`, the “activity change, negative = inhibition” value was -12%.
With `COc1cc2c(NC3CCN(CC4CCCCC4)CC3)nc(N3CCCCC3)nc2cc1OCCCN1CCCCC1` the “activity change, negative = inhibition” value was -2.71%.
`CCN(CC)C(C)CN1c2ccccc2Sc2ccccc21` (stereo not given) was tested, and the “activity change, negative = inhibition” value was -2.39%.
With `NS(=O)(=O)c1cccc2c1c([N+](=O)[O-])cc1nc(O)c(O)nc12` the “activity change, negative = inhibition” value was -10%.
`COC(=O)[C@@H]1[C@H]2C[C@H]3c4[nH]c5ccccc5c4CCN3C[C@@H]2CC[C@@H]1O` was tested, and the “activity change, negative = inhibition” value was -4.61%.
With `Oc1ccc(C2CNCc3sccc32)cc1O` (stereo not given) the Potency was 35.5 µM (active).
For `COc1ccccc1N1CCN(CCN2C(=O)CC3(CCCC3)CC2=O)CC1`, the “activity change, negative = inhibition” value was -10.2%.
In the case of `C=CCN1CCc2cc(O)c(O)cc2[C@H](c2ccccc2)C1`, the “activity change, negative = inhibition” value is reported as 46.9%.
`Oc1cc(O)c2c(c1)O[C@H](c1ccc(O)c(O)c1)[C@@H](O)C2` was tested, and the “activity change, negative = inhibition” value was -8.77%.
`Cc1c(OCC(F)(F)F)ccnc1CS(=O)c1nc2ccccc2[nH]1` (stereo not given) was tested, and the “activity change, negative = inhibition” value was -12.3%.
For `Cc1ccccc1CNc1ncnc2c1ncn2[C@@H]1O[C@H](CO)[C@@H](O)[C@H]1O`, the “activity change, negative = inhibition” value was -1.62%.
For `Nc1nc(F)nc2c1ncn2[C@@H]1O[C@H](CO)[C@@H](O)[C@@H]1O`, the “activity change, negative = inhibition” value was -13.1%.

Reference: PubChem BioAssay AID1347146 (National Center for Advancing Translational Sciences (NCATS), 2019)
Potency is the fitted concentration of half-maximal effect.
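Throughout, for activity change, negative = inhibition: plate controls were DMSO without inhibitor for no effect and no-enzyme control for full effect.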
